{
  "source": "paper doi:10.1101/2024.03.05.583629",
  "data": [
    {"target": "pT7_6His-AlfaTag-ZIF268 (human, UniProt P18146 335-423)", "assay": "PADIT-seq", "conditions": "dsDNA, one strand shown", "units": {"binding signal": "log2FC"}, "values": [
      {"sequence": "CTCGAGGATATCAAGATCTGGCCTCGGCGCGTCAGCGGGAACCTCTAGCTAGCCGACTCACTATAGGGATAATCGCCCTGAGCAAAGACC", "binding signal": "0.0878 ± 0.104"},
      {"sequence": "CTCGAGGATATCAAGATCTGGCCTCGGCGTTCCACGCGGAACCTCTAGCTAGCCGACTCACTATAGGGATAATCGCCCTGAGCAAAGACC", "binding signal": "0.016 ± 0.0847"},
      {"sequence": "CTCGAGGATATCAAGATCTGGCCTCGGCGCGTGGCAAGGAACCTCTAGCTAGCCGACTCACTATAGGGATAATCGCCCTGAGCAAAGACC", "binding signal": "0.0121 ± 0.1"},
      {"sequence": "CTCGAGGATATCAAGATCTGGCCTCGGCGCGTGGGTAGGAACCTCTAGCTAGCCGACTCACTATAGGGATAATCGCCCTGAGCAAAGACC", "binding signal": "1.97 ± 0.0958"},
      {"sequence": "CTCGAGGATATCAAGATCTGGCCTCGGCTTCCCACGCGGAACCTCTAGCTAGCCGACTCACTATAGGGATAATCGCCCTGAGCAAAGACC", "binding signal": "0.363 ± 0.0983"},
      {"sequence": "CTCGAGGATATCAAGATCTGGCCTCGGCCGGTGGGCGGGAACCTCTAGCTAGCCGACTCACTATAGGGATAATCGCCCTGAGCAAAGACC", "binding signal": "1.3 ± 0.0687"},
      {"sequence": "CTCGAGGATATCAAGATCTGGCCTCGGCTTGCCACGCGGAACCTCTAGCTAGCCGACTCACTATAGGGATAATCGCCCTGAGCAAAGACC", "binding signal": "0.107 ± 0.166"},
      {"sequence": "CTCGAGGATATCAAGATCTGGCCTCGGCGCGTGGAGAGGAACCTCTAGCTAGCCGACTCACTATAGGGATAATCGCCCTGAGCAAAGACC", "binding signal": "0.18 ± 0.105"},
      {"sequence": "CTCGAGGATATCAAGATCTGGCCTCGGCCGCCCACCAGGAACCTCTAGCTAGCCGACTCACTATAGGGATAATCGCCCTGAGCAAAGACC", "binding signal": "0.0728 ± 0.0981"},
      {"sequence": "CTCGAGGATATCAAGATCTGGCCTCGGCCGCCCACGGGGAACCTCTAGCTAGCCGACTCACTATAGGGATAATCGCCCTGAGCAAAGACC", "binding signal": "1.11 ± 0.0917"},
      {"sequence": "CTCGAGGATATCAAGATCTGGCCTCGGCGCGTGGGCCGGAACCTCTAGCTAGCCGACTCACTATAGGGATAATCGCCCTGAGCAAAGACC", "binding signal": "2.26 ± 0.0976"},
      {"sequence": "CTCGAGGATATCAAGATCTGGCCTCGGCGCGTGCGCGGGAACCTCTAGCTAGCCGACTCACTATAGGGATAATCGCCCTGAGCAAAGACC", "binding signal": "0.264 ± 0.107"},
      {"sequence": "CTCGAGGATATCAAGATCTGGCCTCGGCCTGTGGGCGGGAACCTCTAGCTAGCCGACTCACTATAGGGATAATCGCCCTGAGCAAAGACC", "binding signal": "2.23 ± 0.0754"},
      {"sequence": "CTCGAGGATATCAAGATCTGGCCTCGGCGCGTGGTCGGGAACCTCTAGCTAGCCGACTCACTATAGGGATAATCGCCCTGAGCAAAGACC", "binding signal": "0.471 ± 0.1"},
      {"sequence": "CTCGAGGATATCAAGATCTGGCCTCGGCGATTGGGCGGGAACCTCTAGCTAGCCGACTCACTATAGGGATAATCGCCCTGAGCAAAGACC", "binding signal": "0.0131 ± 0.0888"},
      {"sequence": "CTCGAGGATATCAAGATCTGGCCTCGGCCGCACACGCGGAACCTCTAGCTAGCCGACTCACTATAGGGATAATCGCCCTGAGCAAAGACC", "binding signal": "0.422 ± 0.0927"},
      {"sequence": "CTCGAGGATATCAAGATCTGGCCTCGGCCGCCCACCGGGAACCTCTAGCTAGCCGACTCACTATAGGGATAATCGCCCTGAGCAAAGACC", "binding signal": "0.114 ± 0.0972"},
      {"sequence": "CTCGAGGATATCAAGATCTGGCCTCGGCCGCCCAAGGGGAACCTCTAGCTAGCCGACTCACTATAGGGATAATCGCCCTGAGCAAAGACC", "binding signal": "0.0235 ± 0.109"},
      {"sequence": "CTCGAGGATATCAAGATCTGGCCTCGGCGCGTGGGAAGGAACCTCTAGCTAGCCGACTCACTATAGGGATAATCGCCCTGAGCAAAGACC", "binding signal": "2.03 ± 0.0894"},
      {"sequence": "CTCGAGGATATCAAGATCTGGCCTCGGCATGTGGGCGGGAACCTCTAGCTAGCCGACTCACTATAGGGATAATCGCCCTGAGCAAAGACC", "binding signal": "2.94 ± 0.0778"},
      {"sequence": "CTCGAGGATATCAAGATCTGGCCTCGGCACCTGGGCGGGAACCTCTAGCTAGCCGACTCACTATAGGGATAATCGCCCTGAGCAAAGACC", "binding signal": "0.068 ± 0.0997"},
      {"sequence": "CTCGAGGATATCAAGATCTGGCCTCGGCCGCCCAAAAGGAACCTCTAGCTAGCCGACTCACTATAGGGATAATCGCCCTGAGCAAAGACC", "binding signal": "0.0465 ± 0.0996"},
      {"sequence": "CTCGAGGATATCAAGATCTGGCCTCGGCCGCCCACATGGAACCTCTAGCTAGCCGACTCACTATAGGGATAATCGCCCTGAGCAAAGACC", "binding signal": "1.03 ± 0.0882"},
      {"sequence": "CTCGAGGATATCAAGATCTGGCCTCGGCCGCCCACTCGGAACCTCTAGCTAGCCGACTCACTATAGGGATAATCGCCCTGAGCAAAGACC", "binding signal": "0.873 ± 0.0842"},
      {"sequence": "CTCGAGGATATCAAGATCTGGCCTCGGCGCGTGGCCCGGAACCTCTAGCTAGCCGACTCACTATAGGGATAATCGCCCTGAGCAAAGACC", "binding signal": "0.0738 ± 0.102"},
      {"sequence": "CTCGAGGATATCAAGATCTGGCCTCGGCGCGGAGGCGGGAACCTCTAGCTAGCCGACTCACTATAGGGATAATCGCCCTGAGCAAAGACC", "binding signal": "1.88 ± 0.11"}
    ]}
  ]
}
